This passage reports growth results from PubChem BioAssay (NCI).

This is part of a sample that, as a whole, favours compounds with a hit. Of some 83,000 tested, about 20% had one in any assay.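 For each line, cells grew in 96-well plates with the test compound present at a single concentration for 48 hours.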 Unmarked numbers belong to inactive results. Activity calls are given as the source filed them. Rule for the calls: active = growth percent below 10; inactive = the rest.

What all share (assay): NCI-60 one-dose screen, 48 h (100 = growth as untreated, 0 = no growth, -100 = all killed)
What all share (conditions): 10 µM unless noted

In assay [1] the test system is K-562 leukemia.
Assay [2] concerns MALME-3M melanoma.
Assay [3] deals with MDA-MB-231 breast.
The subject of assay [4] is RXF 393 renal.
Assay [5] relates to SF-268 CNS.
The subject of assay [6] is SF-295 CNS.
In assay [7] the test system is SF-539 CNS.
Assay [8] relates to UACC-257 melanoma.
The subject of assay [9] is M14 melanoma.
In assay [10] the test system is HCT-15 colon.
In assay [11] the test system is HT29 colon.
Assay [12] deals with SNB-75 CNS.
Assay [13] relates to U251 CNS.
Assay [14] concerns PC-3 prostate.
Assay [15] relates to SK-MEL-5 melanoma.
The subject of assay [16] is UACC-62 melanoma.
Assay [17] has as its system LOX IMVI melanoma.
Assay [18] relates to SK-MEL-28 melanoma.
The subject of assay [19] is SK-MEL-2 melanoma.
The test system of assay [20] is SNB-19 CNS.

In the case of `COc1ccc2c(c1)C(=O)c1c-2c(OCCCN(C)C)nc2cc(Br)ccc12`, the growth in assay [1] was 53.1%; in assay [2] it was 69.8%; in assay [3], 49.9%; in assay [4], 43.7%; in assay [5], 69%; in [6], 93.9%. For the same molecule, the growth in [7] was 67.6%; in assay [8] it was 108%; in [9], 91.8%; in [10], -31.3% (active); in assay [11], -19.7% (active); in assay [12], 79.2%. Besides, the growth in assay [13] is -75.7% (active); in [14], 63.8%; in assay [15], 87.4%; in assay [16], 86.4%; in assay [17], 20.7%; in assay [18] it was -48.6% (active). Moreover, the growth in assay [19] was 97.7%.

`C=C1CC[C@@H]2[C@](C)(COC(C)=O)[C@H](OC(C)=O)CC[C@@]2(C)[C@@H]1CC(Nc1ccc(S(=O)(=O)Nc2cc(C)on2)cc1)C1=CCOC1=O` (stereo not given in full): the growth in assay [1] is 9.67% (active); in [2] it was 56.6%; in assay [3], 61.1%; in [4], 29.8%; in assay [5], 67.3%; in assay [6], 100%. Also, the growth in assay [7] is 6.3% (active); in [8], 68.9%; in assay [9] it was 29.9%; in assay [10], 0.176% (active); in [11] it was -11% (active); in [12] it was 59.4%. Also, the growth in assay [13] was 30%; in assay [14] it was 70.8%; in assay [15] it was 44.1%; in assay [16], 19.8%; in assay [18] it was 38.1%; in assay [19], 63%.

As for `c1ccc(-n2nnnc2-c2cccc3ccccc23)cc1`, the growth in [1] is 13%; in [2], 34.8%; in assay [3] it was 25.4%; in [4], -5.16% (active); in [5] it was 43.4%; in [6], 1.28% (active). Besides, the growth was -18.8% (active) in [7]; 57.5% in [8]; 8.41% (active) in assay [9]; 18.7% in assay [10]; -1.01% (active) in [11]; 36.7% in assay [20]. In addition, the growth in assay [13] was 19.5%; in assay [14] it was 5.09% (active); in assay [15], 22.2%; in [16], 31.6%; in assay [17] it was 18.6%; in assay [18], 56.5%. Moreover, the growth in [19] is 23.8%.

Regarding `COc1ncc(-c2ccc3nccc(C#CCN4CCN(S(C)(=O)=O)CC4)c3c2)cc1NS(=O)(=O)c1ccc(F)cc1F`, the growth is 8.7% (active) in assay [1]; -32.3% (active) in assay [2]; 10.5% in assay [3]; -23.5% (active) in assay [4]; 6.1% (active) in assay [5]; 13% in assay [6]. The growth in assay [7] was -16.1% (active); in assay [8], -4.75% (active); in assay [9], -2.97% (active); in assay [10], 10.4%; in [11] it was 10.3%; in [12] it was -11.4% (active). The growth was 6.79% (active) in assay [13]; 0.156% (active) in assay [14]; -92.3% (active) in assay [15]; -54.9% (active) in assay [16]; -11.4% (active) in assay [17]; 3.79% (active) in assay [18]. For the same molecule, in assay [19], the growth was 0.951% (active).

Turning to `O=C(Nc1ccc(Cl)cc1Cl)Nc1ccc(-c2cccnc2)cc1N1CCC(CO)CC1`, the growth in assay [1] is 17.7%; in [2], 41.3%; in assay [3], 13.6%; in [4], 49.5%; in [5], 48.4%; in [6], 81.6%. Moreover, the growth in assay [7] was 30.9%; in assay [8] it was 47.8%; in [9], 36%; in assay [10] it was 26.8%; in assay [11] it was 28%; in assay [12] it was 39.4%. The growth was 29.8% in [13]; 16.6% in assay [14]; 27.4% in [15]; 26% in assay [16]; 37.7% in [17]; 46.6% in assay [18]. Further, the growth in [19] is 34.9%.

With `COc1cc(C2C=C(c3ccc(C)cc3)Nc3nc(SC)[nH]c(=O)c32)ccc1Oc1ccnc2cc(Cl)ccc12` (stereo not given), the growth in [1] was 75.6%; in assay [2], 80.1%; in [3] it was 73.6%; in [4], 83.4%; in assay [5] it was 59.6%; in [6], 70.1%. Also, the growth was 100% in assay [7]; 62.7% in assay [8]; 85.1% in [9]; 64% in [10]; 65.3% in assay [11]; 71.7% in [20]. The growth is 80.1% in assay [13]; 60.2% in assay [14]; 63.1% in assay [15]; 61.5% in assay [16]; 79.9% in assay [17]; 97% in assay [18]. Also, in [19], the growth is 78.9%.

On to `COc1cc(C2CC(c3ccc(C)cc3)=NN2C(C)=O)ccc1Oc1ccnc2cc(Cl)ccc12` (stereo not given), for which the growth in assay [1] is 93.3%; in assay [2], 94.7%; in [3], 35.7%; in assay [4], 26.7%; in assay [5], 41.9%; in assay [6], 14.9%. The growth in [7] is 23.1%; in assay [8], 102%; in assay [9] it was 106%; in assay [10], 90.7%; in [11], 77.1%; in assay [20] it was 58.1%. In addition, the growth in assay [13] was 14.7%; in assay [14], 67.9%; in [15] it was 91.1%; in assay [16], 72.5%; in [17], 65.6%; in assay [18], 108%. The growth in assay [19] was 60.6%.

As for `CCCCCCCCCCSc1ncnc2nc[nH]c12`, the growth in assay [1] is 48.5%; in [2], 102%; in assay [3], 75.3%; in [4] it was 89.5%; in assay [5], 83.7%; in assay [6], 68.7%. Moreover, the growth was 86.8% in assay [7]; 48.5% in [8]; 94% in assay [9]; 82.4% in assay [10]; 90.9% in assay [11]; 74.7% in assay [20]. Besides, the growth was 68.8% in assay [13]; 79.8% in assay [14]; 56.4% in assay [15]; 69.9% in assay [16]; 56.3% in assay [17]; 116% in assay [18]. Moreover, in assay [19], the growth was 101%.

As for `O=C1C(=O)c2ccc(Br)cc2-c2cc(Br)ccc21`, the growth in [1] was 4.69% (active); in [2] it was 70.4%; in [3] it was -23.4% (active); in assay [4], 26.1%; in assay [5] it was 22.4%; in assay [6], 78.1%. For the same molecule, the growth in [7] is 117%; in assay [8], 76.8%; in assay [9] it was 68%; in assay [10] it was 50.2%; in assay [11], 105%; in assay [12], 84.2%. Moreover, the growth in assay [13] was -31.8% (active); in assay [14], 83.7%; in assay [15] it was 63.3%; in assay [16], 92.4%; in assay [17], -24.6% (active); in assay [18], 76.7%. Further, the growth in assay [19] is 87.7%.
